Results filed as inconclusive are left out. Calls of active or inactive are those of the source. Unless noted, calls follow the shape of the dose curve; as a rule, active = well fitted curve in the direction sought with a large enough effect; inconclusive = small, poorly fitted or top-dose-only effect, or another doubt; inactive = no such curve, though single readings can be large; an effect the other way counts as inactive or inconclusive.

Results on 25 compounds are retold here after PubChem BioAssay (NCATS).

The target in assay [1] is Galactokinase (Homo sapiens) (UniProt P51570). Put plainly: qHTS Validation Assay for Inhibitors of Human Galactokinase (GALK) (AID 493189). The method in brief:
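Inhibition was measured as remaining ATP, detected by luciferase luminescence after a 1 h room-temperature reaction. Final conditions: 5 nM GALK, 100 uM galactose, 35 uM ATP, pH 8.0 HEPES buffer.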
On the technique in general: In qHTS, concentration-response curves come from the screen itself.

For assay [2], the target named is Peptidyl-prolyl cis-trans isomerase NIMA-interacting 1 (Homo sapiens) (UniProt Q13526). Put plainly: qHTS Validation Assay to Find Inhibitors of Pin1 (AID 504536; active = well fitted inhibition curve with a large enough effect in the polarisation, with a control signal flat, not every such curve was filed as active; the % refers to the polarisation). The method in brief:
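Fluorescence polarization competition: compounds (titration) displace HiFluor-488-labeled Pin1-1b peptide from Pin1 (0.3 uM final) in pH 7.5 HEPES buffer with DTT, 10 min at room temperature; %Activity normalized to no-enzyme wells, curves fitted.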

Assay [3] deals with Phosphoglycerate kinase, glycosomal (Trypanosoma brucei brucei) (UniProt P07378). As to the kind of experiment: qHTS Validation Assay to Find Inhibitors of Phosphoglycerate Kinase (AID 504547). Also: potency is read from the fitted curve at half-maximal effect. The method in brief:
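PGK activity was coupled to GAPDH (100nM final), which generates the unstable substrate 1,3-bisphosphoglycerate in-well. Reactions ran 60 minutes at room temperature in 100mM TEA pH 7.6, 5mM MgCl2, 0.01% Tween-20, then Kinase-Glo Plus luminescence was read.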

The target in assay [4] is phosphoglycerate mutase (Leishmania major) (UniProt Q4Q090). As to the kind of experiment: qHTS Validation Assay to Find Inhibitors of Phosphoglycerate Mutase (AID 504548). Also: series mostly up to about 58 µM. To be noted: Potency: inhibition qHTS. The method in brief: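 Lm PGAM 1.25nM final; 100 mM TEA pH 7.6, 5 mM MgCl2, 0.01% Tween-20; 45 min RT; Kinase-GloPlus, 10 min; end-point luminescence. Enzyme-free wells as negative controls.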

The nature of assay [5]: Inducers of the Endoplasmic Reticulum Stress Response (ERSR) in human glioma: Validation (AID 504836). The method in brief:
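Stably transfected U87-MG glioma cells carrying a GRP78-based luciferase sensor; 16 h compound incubation. Luminescence end-point read 10 min after Bright-Glo addition at room temperature.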

In assay [6] the target is DNA dC->dU-editing enzyme APOBEC-3G (Homo sapiens) (UniProt Q9HC16). As to the kind of experiment: qHTS for inhibitors of Vif-A3G interactions: Validation (AID 588379). The method in brief: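 HeLa cells stably expressing Vif and A3G-eYFP, 700 cells/well, incubated overnight at 37 deg C, then exposed to compound overnight at 37 deg C. Inhibition of Vif-mediated degradation read as increased yellow fluorescence (Ex 488/Em 500-530) by laser-scanning cytometry.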

A short description of assay [7]: Validation screen for small molecules that induce DNA re-replication in SW480 colon adenocarcinoma cells (AID 504364). The method in brief: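 SW480 cells (250/well) exposed 48 h at 37 C, 5% CO2, then Hoechst-stained 40 min. Nuclear DNA content imaged by fluorescence scanning (405 nm excitation, 500-530 nm emission); re-replication scored as increased nuclei with elevated intensity.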

Assay [8] deals with Ubiquitin carboxyl-terminal hydrolase 1 (Homo sapiens) (UniProt O94782). Put plainly: Inhibitors of USP1/UAF1: Pilot qHTS (AID 504865). Also: nearly all actives have a fitted effect of over 35% in size. Also: potency is read from the fitted curve at half-maximal effect. The method in brief:
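Deubiquitinase activity followed as kinetic rhodamine fluorescence release from 150 nM Ub-Rho. 1 nM USP1/UAF1 with compound, after 15 min room-temperature preincubation, in HEPES pH 7.8 buffer containing TCEP, EDTA, BSA and Tween-20.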

Assay [9] can be described thus: qHTS for Inhibitors of ATXN expression: Validation (AID 588378). Also: nearly all actives have a fitted effect of over 75% in size. Also: potency is read from the fitted curve at half-maximal effect. The method in brief: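 Luciferase luminescence (Bright-Glo) from an ATXN2-FFLuc HEK293 line after 24 h compound exposure at 37 °C, preceded by a CellTiter-Fluor fluorescence viability read. Serial dilutions of a reference ATXN2 inhibitor and a luciferase inhibitor served as controls.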
Assay [10] can be described thus: qHTS for Inhibitors of ATXN expression: Validation of Cytotoxic Assay (AID 588349). The method in brief: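 HEK293 cells treated with titrated compound for 72 hr at 37 degrees C; viability read as intracellular ATP by CellTiter Glo luminescence.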

Sequence of DNA dC->dU-editing enzyme APOBEC-3G (Homo sapiens) (Q9HC16 whole entry, looked up): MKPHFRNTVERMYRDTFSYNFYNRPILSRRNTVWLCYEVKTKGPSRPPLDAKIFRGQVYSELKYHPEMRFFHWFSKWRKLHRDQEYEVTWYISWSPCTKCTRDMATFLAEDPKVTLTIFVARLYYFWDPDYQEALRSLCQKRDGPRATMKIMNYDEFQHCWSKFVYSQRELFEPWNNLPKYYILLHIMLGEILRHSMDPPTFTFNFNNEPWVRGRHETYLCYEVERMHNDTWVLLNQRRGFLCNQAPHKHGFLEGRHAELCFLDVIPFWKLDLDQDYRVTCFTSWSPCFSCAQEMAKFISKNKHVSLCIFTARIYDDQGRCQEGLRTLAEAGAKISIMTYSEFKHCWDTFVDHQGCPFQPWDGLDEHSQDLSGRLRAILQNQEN
Sequence of Phosphoglycerate kinase, glycosomal (Trypanosoma brucei brucei) (P07378 whole entry, looked up): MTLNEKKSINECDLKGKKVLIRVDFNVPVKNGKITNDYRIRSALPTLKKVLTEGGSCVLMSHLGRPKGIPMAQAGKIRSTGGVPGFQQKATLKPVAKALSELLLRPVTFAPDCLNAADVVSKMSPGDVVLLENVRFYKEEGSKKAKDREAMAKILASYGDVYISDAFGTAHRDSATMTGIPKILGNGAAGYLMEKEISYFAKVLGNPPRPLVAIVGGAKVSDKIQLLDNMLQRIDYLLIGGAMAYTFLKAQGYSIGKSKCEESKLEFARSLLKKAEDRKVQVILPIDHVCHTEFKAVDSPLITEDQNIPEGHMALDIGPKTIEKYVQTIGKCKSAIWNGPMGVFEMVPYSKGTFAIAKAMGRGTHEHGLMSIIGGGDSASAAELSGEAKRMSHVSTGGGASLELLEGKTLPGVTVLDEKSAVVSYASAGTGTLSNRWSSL
Sequence of Peptidyl-prolyl cis-trans isomerase NIMA-interacting 1 (Homo sapiens) (Q13526 whole entry, looked up): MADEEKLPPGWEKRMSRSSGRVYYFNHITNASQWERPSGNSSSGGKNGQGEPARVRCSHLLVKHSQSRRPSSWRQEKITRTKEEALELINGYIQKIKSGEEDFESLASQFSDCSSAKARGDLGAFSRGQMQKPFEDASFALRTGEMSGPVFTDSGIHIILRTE
Sequence of Ubiquitin carboxyl-terminal hydrolase 1 (Homo sapiens) (O94782 whole entry, looked up): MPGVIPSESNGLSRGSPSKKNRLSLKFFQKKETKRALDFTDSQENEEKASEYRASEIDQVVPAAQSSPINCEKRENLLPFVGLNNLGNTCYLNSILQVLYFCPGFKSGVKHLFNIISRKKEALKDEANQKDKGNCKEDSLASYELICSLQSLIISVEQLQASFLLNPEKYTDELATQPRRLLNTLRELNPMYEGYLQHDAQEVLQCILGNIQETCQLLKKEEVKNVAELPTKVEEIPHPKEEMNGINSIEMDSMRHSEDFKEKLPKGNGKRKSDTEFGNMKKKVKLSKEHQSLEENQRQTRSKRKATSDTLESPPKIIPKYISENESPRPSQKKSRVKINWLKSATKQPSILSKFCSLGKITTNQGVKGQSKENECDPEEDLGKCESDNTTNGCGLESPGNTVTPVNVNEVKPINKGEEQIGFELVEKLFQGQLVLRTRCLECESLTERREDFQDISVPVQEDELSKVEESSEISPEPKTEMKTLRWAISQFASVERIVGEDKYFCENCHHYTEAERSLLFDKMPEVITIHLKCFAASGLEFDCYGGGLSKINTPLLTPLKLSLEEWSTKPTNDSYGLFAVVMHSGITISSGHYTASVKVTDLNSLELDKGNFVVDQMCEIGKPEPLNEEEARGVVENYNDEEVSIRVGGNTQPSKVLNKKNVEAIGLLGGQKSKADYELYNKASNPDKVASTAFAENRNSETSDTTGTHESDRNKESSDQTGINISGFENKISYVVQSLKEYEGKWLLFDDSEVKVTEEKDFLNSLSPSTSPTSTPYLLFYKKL
Sequence of phosphoglycerate mutase (Leishmania major) (Q4Q090 1-553): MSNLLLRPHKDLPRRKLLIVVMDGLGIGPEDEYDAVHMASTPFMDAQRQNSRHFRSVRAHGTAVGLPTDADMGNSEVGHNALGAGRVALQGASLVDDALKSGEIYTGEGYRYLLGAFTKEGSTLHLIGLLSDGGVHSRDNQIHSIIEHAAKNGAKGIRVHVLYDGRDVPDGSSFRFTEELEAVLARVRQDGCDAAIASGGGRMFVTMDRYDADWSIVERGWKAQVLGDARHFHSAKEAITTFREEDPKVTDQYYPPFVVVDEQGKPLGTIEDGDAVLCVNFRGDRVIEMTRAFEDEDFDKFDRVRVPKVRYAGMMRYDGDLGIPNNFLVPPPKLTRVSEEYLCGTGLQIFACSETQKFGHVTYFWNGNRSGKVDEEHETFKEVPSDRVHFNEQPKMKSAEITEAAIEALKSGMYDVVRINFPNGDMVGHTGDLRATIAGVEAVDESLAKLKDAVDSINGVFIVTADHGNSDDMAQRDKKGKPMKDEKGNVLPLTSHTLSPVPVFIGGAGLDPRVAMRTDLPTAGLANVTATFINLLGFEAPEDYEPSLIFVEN
Sequence of Galactokinase (Homo sapiens) (P51570 whole entry, looked up): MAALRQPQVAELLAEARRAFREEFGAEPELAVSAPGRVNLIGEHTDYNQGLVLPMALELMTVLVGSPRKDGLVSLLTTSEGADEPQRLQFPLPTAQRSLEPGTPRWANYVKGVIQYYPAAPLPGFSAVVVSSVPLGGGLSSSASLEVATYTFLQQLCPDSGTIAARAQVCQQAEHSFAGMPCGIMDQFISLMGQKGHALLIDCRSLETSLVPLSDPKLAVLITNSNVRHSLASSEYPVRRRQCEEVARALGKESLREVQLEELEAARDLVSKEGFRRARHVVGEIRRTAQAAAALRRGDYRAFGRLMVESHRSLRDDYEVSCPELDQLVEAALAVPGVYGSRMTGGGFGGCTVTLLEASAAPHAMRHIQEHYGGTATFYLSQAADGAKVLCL

As to `c1ccc2c(c1)[I+]c1ccccc1-2`, the call in assay [1], in assay [5] and in assay [6] was inactive. Moreover, the Potency entry in assay [2], in [3] and in [4] was “inactive” in each case.

In the case of `CC(C)CC(NP(=O)(O)O[C@@H]1O[C@@H](C)[C@H](O)[C@@H](O)[C@H]1O)C(=O)NC(Cc1c[nH]c2ccccc12)C(=O)O` (stereo partly specified), the compound was classed as inactive in [1] and in [5]. Besides, in [7], the Potency result was “inactive”.

In the case of `CN(N=O)c1cc(O)ccc1O`, the compound was called inactive in [1]. For the same compound, the Potency entry in assay [7], in [4] and in assay [8] was “inactive” throughout. Further, in [9], the Potency was 28.2 µM (active).

As for `O=P(O)(O)C(Cl)(Cl)P(=O)(O)O`, the call in [1] and in assay [5] was inactive. Moreover, the Potency result in [7] and in assay [8] was “inactive” each time.

`C=CCN1C[C@@H](C)N([C@H](c2ccc(C(=O)N(CC)CC)cc2)c2cccc(OC)c2)C[C@@H]1C`: the result in assay [1] was inactive. Besides, the Potency result in assay [7], in assay [3], in assay [4], in assay [8], in assay [10] and in [9] was “inactive” throughout.

For `C[N+](C)(C)CC#CCN1CCCC1=O`, the compound was classed as inactive in assay [1], in [5] and in assay [6]. Further, the Potency entry in [7], in assay [3], in assay [4], in [8], in [10] and in assay [9] was “inactive” throughout.

As to `CC(C)(C)c1cc(C=C(C#N)C#N)cc(C(C)(C)C)c1O`, the outcome in [1] was inactive. Also, the Potency result in assay [2], in assay [3] and in [4] was “inactive” each time. For the same compound, the Potency in [9] is 0.631 µM (active).

Regarding `NC(CCCCCP(=O)(O)O)C(=O)O` (stereo unspecified), the compound was called inactive in assay [1] and in [5]. Moreover, the Potency entry in assay [7], in assay [3], in [4], in assay [8], in [10] and in assay [9] was “inactive” throughout.

On to `CN(N=O)c1ccc(O)c(O)c1`, for which the result in [1] and in assay [5] was inactive. The Potency result in assay [7], in [4], in [10] and in [9] was “inactive” throughout. For the same compound, the values for the Potency in assay [3] and in assay [8] were 6.01 µM (active) and 22.4 µM (active), respectively.

For the compound `Cc1c2ccncc2c(C)c2c1[nH]c1ccccc12`, the result in assay [1] and in assay [5] was inactive. Moreover, the Potency entry in assay [2], in assay [3], in [4] and in assay [10] was “inactive” throughout.

`CN1C2CCC1CC(OC(c1ccccc1)c1ccc(Cl)cc1)C2` (stereo unspecified): in assay [1], the result was inactive. The Potency entry in assay [7] and in assay [8] was “inactive” throughout.

With `O=C(O)c1cc[c]([Hg][Cl])cc1`, the outcome in assay [1] and in assay [5] was inactive. Also, the Potency result in assay [7] and in assay [3] was “inactive” in each case.

Take `C[C@@H]1O[C@@H](O[C@H]2C[C@@H](O)[C@]3(CO)[C@@H]4C(CC[C@]3(O)C2)[C@@]2(O)CC[C@H]([C@@H]3COC(=O)C3)[C@@]2(C)C[C@H]4O)[C@H](O)[C@H](O)[C@H]1O` (stereo partly specified): the Potency entry in assay [2], in [3], in assay [4] and in [8] was “inactive” throughout. For the same compound, the Potency in [9] was 1.78 µM (active).

Consider `CC(C)[C@@]1(NC(=O)[C@@H]2C[C@@H]3c4cccc5[nH]cc(c45)C[C@H]3N(C)C2)O[C@@]2(O)[C@@H]3CCCN3C(=O)[C@H](Cc3ccccc3)N2C1=O`, for which the Potency entry in [2], in assay [3], in [4], in assay [8] and in assay [10] was “inactive” each time. Besides, the compound was classed as inactive in [5] and in [6].

For `CC(C)(O)[C@@H]1C2OC(=O)[C@@H]1[C@]1(O)C[C@H]3O[C@]34C(=O)O[C@H]2[C@]14C` (tested in a mixture with another compound), the Potency result in [2], in assay [3], in [4], in assay [8], in [10] and in assay [9] was “inactive” each time. The compound was classed as inactive in [5].

In the case of `CCn1cnc2c(Nc3cccc(Cl)c3)nc(N[C@@H]3CCCC[C@@H]3N)nc21`, the call in assay [1] was inactive. For the same compound, the Potency entry in assay [3] and in assay [4] was “inactive” each time. Besides, in [9], the Potency is 2.51 µM (active).

Regarding `CCCCNCC(O)c1ccc(O)cc1` (stereo unspecified), the Potency entry in [8] was “inactive”.

On to `COc1ccc2c(c1O)-c1cccc3c1[C@@H](C2)N(C)CC3`, for which the Potency result in assay [2], in assay [3], in assay [4] and in assay [9] was “inactive” in each case. The result in assay [5] was inactive.

As to `C=CCN(C1=NCCN1)c1c(Cl)cccc1Cl`, the Potency result in assay [2], in assay [3], in assay [4], in assay [8], in [10] and in assay [9] was “inactive” throughout.

Take `F/C(COc1ccc2c(c1)[nH]c1ccccc12)=C1/CN2CCC1CC2`: the Potency entry in assay [8] is “inactive”.

Turning to `C[C@H](N)Cc1cccc(C(F)(F)F)c1`, the Potency result in [2], in assay [3], in assay [4], in assay [8], in assay [10] and in assay [9] was “inactive” each time. Besides, in [5], the call was inactive.

With `N[C@@H](Cn1ccc(=O)[nH]c1=O)C(=O)O`, the Potency entry in assay [2], in [3], in assay [4], in [8], in assay [10] and in assay [9] was “inactive” in each case. Moreover, the compound was called inactive in assay [5].

Consider `CN1CC[C@@]2(C)c3cc(OC(=O)Nc4ccccc4)ccc3N(C)[C@@H]12`, for which the Potency entry in assay [2], in assay [3], in [4] and in assay [9] was “inactive” in each case. Further, in assay [5], the call was inactive.

Turning to `CCCN1CCc2cc(O)cc3c2[C@H]1Cc1ccc(O)c(O)c1-3`, the Potency result in assay [3] and in assay [8] was “inactive” in each case. The compound was classed as inactive in assay [5].

For the compound `CN1CCc2cc(O)cc3c2[C@H]1Cc1ccc(O)c(O)c1-3`, the Potency entry in assay [3], in assay [8], in [10] and in assay [9] was “inactive” in each case. In addition, the compound was called inactive in assay [5].
